Here are results for five compounds from PubChem BioAssay.

One experiment concerns the target Albumin (Bos taurus) (UniProt P02769). The experiment is described as follows: compounds binding labelled BSA control protein – biochemical, small-molecule microarray, Alexa647 label, 635/667 nm fluorescence, artefact control for SMM control protein annotation, profiling panel (AID 1118).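 Also: score merges 667 nm emission intensity and signal-to-noise per printed compound spot.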 To be noted: BSA-A647 binding, fluorescence 635 nm, higher = more signal.
Experiment [1] in a line: probe aXIP binding to arrayed compounds – biochemical, NeuroSMM set, 635/667 nm fluorescence, primary screen (AID 1119).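 Also: probe is the protein aXip251-270 applied at 1 µg/mL to compound-printed slides; binding of probe to printed compounds measured as 667 nm fluorescence plus signal to noise.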 To be noted: small-molecule microarray, higher = more signal, called active from +8 up or from −8 down.
The nature of experiment [2]: probe aNOTCH3 binding on compound microarray – biochemical, small-molecule microarray, 635/667 nm fluorescence, primary screen (AID 1120).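 Also: probe is a biotin-tagged antibody raised against NOTCH3 rather than NOTCH3 protein; score merges spot fluorescence near 667 nm with spot signal to noise.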 The conditions noted are these: higher = more signal.
Experiment [3] in a line: probe aNOTCH2 binding on compound microarray – biochemical, small-molecule microarray, 635/667 nm fluorescence, primary screen (AID 1121).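 Also: score merges feature fluorescence read at 667 nm with its signal to noise.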 To be noted: higher = more signal.
In experiment [4] the target is Carbonic anhydrase 2 (Homo sapiens) (UniProt P00918). The experiment is described as follows: compounds binding carbonic anhydrase 2 – biochemical, small-molecule microarray, Alexa647-labelled CAII, profiling panel (AID 1122). The conditions noted are these: CAII-A647 binding fluorescence, higher = more signal.
Experiment [5] is described as follows: COS7 lysate on small-molecule microarray, probe aHis, 635 nm (AID 1123).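 Also: z-score combines 667nm fluorescence intensity with signal-to-noise per printed compound spot.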 To be noted: COS7 cell lysate, fluorescence, higher = more signal.
Experiment [6] in a line: probe aLAP1 signal on lysate-treated microarray – cell lysate, small-molecule microarray, COS7 lysate, primary screen (AID 1124).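 Also: lysate comes from COS7 cells expressing LAP1 and is applied at 0.3 µg/mL; score merges spot fluorescence near 667 nm with signal-to-noise over triplicate slides.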 The conditions noted are these: probe aLAP1, fluorescence, higher = more signal.
The subject of a further experiment is Sam68 (KHDRBS1). Description: compounds binding KHDRBS1 protein – biochemical, small-molecule microarray, 635 nm fluorescence, primary screen (AID 1125).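 Also: score merges 667 nm channel intensity with signal to noise over triplicate slides.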 The conditions noted are these: higher = more signal.
For experiment [7], the system named is Chordin-like protein 2 (CHRDL2). Description: compounds binding chordin-like 2 – biochemical, small-molecule microarray, 635 nm fluorescence, primary screen (AID 1126).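 Also: printed compound slides probed with Chrdl2 protein at 4 µg/mL for 1 h at 4 C; score merges 667 nm emission intensity with signal to noise over three replicate slides.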 The conditions noted are these: fluorescence 635 nm, higher = more signal.
The target of experiment [8] is Concanavalin-A (Canavalia ensiformis) (UniProt P02866). The experiment is described as follows: compounds binding concanavalin A lectin – biochemical, small-molecule microarray, Alexa647 label, 635 nm, artefact control for SMM control protein annotation, primary screen (AID 1127).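 Also: z combines 667 nm emission intensity with signal-to-noise across three replicate slides.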 The conditions noted are these: ConA-A647 binding fluorescence, higher = more signal.
Chain of Concanavalin-A (Canavalia ensiformis) (P02866 whole entry, looked up): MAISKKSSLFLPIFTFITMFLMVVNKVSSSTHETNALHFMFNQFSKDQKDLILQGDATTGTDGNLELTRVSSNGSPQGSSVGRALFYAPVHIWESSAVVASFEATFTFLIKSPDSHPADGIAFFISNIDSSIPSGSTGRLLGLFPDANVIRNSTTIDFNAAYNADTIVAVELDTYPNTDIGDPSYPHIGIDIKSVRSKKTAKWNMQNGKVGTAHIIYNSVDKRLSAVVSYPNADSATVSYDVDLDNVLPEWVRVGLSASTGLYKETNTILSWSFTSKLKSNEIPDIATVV
Experiment [9] can be described thus: compounds binding Alexa647 anti-His antibody – biochemical, small-molecule microarray, 635 nm fluorescence, artefact control for SMM control protein annotation, primary screen (AID 1128).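 Also: score merges feature fluorescence with signal-to-noise for each printed compound spot.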 To be noted: higher = more signal.
The subject of experiment [10] is Human papillomavirus type 1a E7 protein (residues 1-88). Description: HPV1a E7 small-molecule binders, primary screen, biochemical, small-molecule microarray, residues 1-88, 635 nm (AID 1129). To be noted: small-molecule microarray binding, fluorescence 635 nm; higher = more signal.
Experiment [11] concerns the target Focal adhesion kinase 1 (Homo sapiens) (UniProt Q05397). Description: PTK2 protein binding on printed compound slides – biochemical, small-molecule microarray, 635/667 nm fluorescence, BSA, DTT, primary screen (AID 1130).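 Also: composite of spot emission at 667 nm and signal to noise over triplicate slides.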 To be noted: 635 nm fluorescence, higher = more signal.
The subject of experiment [12] is Fibrinogen (Alexa647-labelled). Description: Alexa647-fibrinogen binding to printed small molecules – biochemical, small-molecule microarray, 635/667 nm fluorescence, artefact control for SMM control-protein annotation, profiling panel (AID 1131).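 Also: z-score merges 667 nm fluorescence with per-spot signal-to-noise over triplicate slides.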 The conditions noted are these: fibrinogen-A647 binding fluorescence, higher = more signal.
Experiment [13] deals with Follistatin (Homo sapiens) (UniProt P19883). The experiment is described as follows: FST protein binding to printed compounds – biochemical, small-molecule microarray, 635/667 nm fluorescence, primary screen (AID 1132). To be noted: 635 nm fluorescence, higher = more signal.
Chain of Follistatin (Homo sapiens) (P19883 whole entry, looked up): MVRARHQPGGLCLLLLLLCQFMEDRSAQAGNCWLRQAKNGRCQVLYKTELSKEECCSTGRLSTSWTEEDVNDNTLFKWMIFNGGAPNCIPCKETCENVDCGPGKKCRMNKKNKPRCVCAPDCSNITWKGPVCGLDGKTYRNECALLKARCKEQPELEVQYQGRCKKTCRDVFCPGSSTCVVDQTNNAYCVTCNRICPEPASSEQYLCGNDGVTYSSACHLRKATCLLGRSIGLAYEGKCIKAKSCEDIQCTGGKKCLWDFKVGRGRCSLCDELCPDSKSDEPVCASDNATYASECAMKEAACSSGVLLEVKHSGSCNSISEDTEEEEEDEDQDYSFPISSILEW
The target of experiment [14] is Fibroblast growth factor 2 (Homo sapiens) (UniProt P09038). Description: basic fibroblast growth factor binding to printed compounds – biochemical, small-molecule microarray, 635/667 nm fluorescence, primary screen (AID 1133). The conditions noted are these: FGF2, fluorescence 635/667, higher = more signal.
Chain of Fibroblast growth factor 2 (Homo sapiens) (P09038 whole entry, looked up): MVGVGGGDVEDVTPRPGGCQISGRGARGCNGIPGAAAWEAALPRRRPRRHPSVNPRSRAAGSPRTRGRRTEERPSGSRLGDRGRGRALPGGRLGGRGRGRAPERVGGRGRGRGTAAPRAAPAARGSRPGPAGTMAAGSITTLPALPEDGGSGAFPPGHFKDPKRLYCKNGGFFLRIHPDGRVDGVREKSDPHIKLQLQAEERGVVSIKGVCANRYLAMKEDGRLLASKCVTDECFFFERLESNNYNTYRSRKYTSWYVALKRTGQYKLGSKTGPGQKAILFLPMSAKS
Experiment [15] is described as follows: JC-1 mitochondrial potential readout, lung cancer cells – cell-based, A549, JC-1 fluorescence, basal, 24 h, 100 nL, profiling panel (AID 1138).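 Also: A549 lung adenocarcinoma cells under basal conditions with no added stimulus; test concentration not given here.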 The conditions noted are these: higher = more signal.
The subject of the next experiment is Lefty1. The experiment is described as follows: Lefty1 protein binding to printed compounds – biochemical, small-molecule microarray, 635/667 nm fluorescence, primary screen (AID 1139). To be noted: fluorescence 635/667, higher = more signal.
In experiment [16] the test system is wheat germ agglutinin (Triticum aestivum), Alexa647-labelled. The experiment is described as follows: Alexa647-WGA lectin binding to printed small molecules – biochemical, small-molecule microarray, 635/667 nm fluorescence, artefact control for SMM control-protein annotation, profiling panel (AID 1140).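 Also: score merges 667 nm feature emission with signal to noise over triplicate slides.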 To be noted: WGA-A647 binding, 635 nm fluorescence, higher = more signal.

Experiment [17] addresses Luciferin 4-monooxygenase (Photinus pyralis) (UniProt P08659). Description: inhibition of purified Photinus pyralis luciferase – biochemical, luminescence, purified enzyme, 2006 set, primary screen (AID 1141).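 Also: cell-free assay with purified firefly luciferase at 100 ng per well in PBS; test concentration not given here.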 The conditions noted are these: purified firefly luciferase, SteadyGlo luminescence, 30 min; higher = more signal, called active from +8 up or from −8 down.

Activity calls are given as the source filed them.

Chain of Luciferin 4-monooxygenase (Photinus pyralis) (P08659 whole entry, looked up): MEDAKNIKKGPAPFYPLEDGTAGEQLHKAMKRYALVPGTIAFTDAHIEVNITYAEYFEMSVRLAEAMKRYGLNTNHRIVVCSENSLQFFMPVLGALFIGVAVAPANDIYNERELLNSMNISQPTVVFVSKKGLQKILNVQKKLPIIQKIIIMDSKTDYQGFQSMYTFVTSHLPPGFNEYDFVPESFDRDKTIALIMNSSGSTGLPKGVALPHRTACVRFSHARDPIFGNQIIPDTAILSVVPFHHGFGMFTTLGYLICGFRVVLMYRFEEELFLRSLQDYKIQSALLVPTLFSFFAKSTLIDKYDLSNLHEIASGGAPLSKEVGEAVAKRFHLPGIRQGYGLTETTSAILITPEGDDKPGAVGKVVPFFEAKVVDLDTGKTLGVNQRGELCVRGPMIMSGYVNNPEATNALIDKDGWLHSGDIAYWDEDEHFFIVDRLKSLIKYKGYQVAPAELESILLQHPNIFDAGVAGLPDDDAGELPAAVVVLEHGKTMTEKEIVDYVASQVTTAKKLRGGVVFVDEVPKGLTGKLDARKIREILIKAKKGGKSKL
Chain of Albumin (Bos taurus) (P02769 whole entry, looked up): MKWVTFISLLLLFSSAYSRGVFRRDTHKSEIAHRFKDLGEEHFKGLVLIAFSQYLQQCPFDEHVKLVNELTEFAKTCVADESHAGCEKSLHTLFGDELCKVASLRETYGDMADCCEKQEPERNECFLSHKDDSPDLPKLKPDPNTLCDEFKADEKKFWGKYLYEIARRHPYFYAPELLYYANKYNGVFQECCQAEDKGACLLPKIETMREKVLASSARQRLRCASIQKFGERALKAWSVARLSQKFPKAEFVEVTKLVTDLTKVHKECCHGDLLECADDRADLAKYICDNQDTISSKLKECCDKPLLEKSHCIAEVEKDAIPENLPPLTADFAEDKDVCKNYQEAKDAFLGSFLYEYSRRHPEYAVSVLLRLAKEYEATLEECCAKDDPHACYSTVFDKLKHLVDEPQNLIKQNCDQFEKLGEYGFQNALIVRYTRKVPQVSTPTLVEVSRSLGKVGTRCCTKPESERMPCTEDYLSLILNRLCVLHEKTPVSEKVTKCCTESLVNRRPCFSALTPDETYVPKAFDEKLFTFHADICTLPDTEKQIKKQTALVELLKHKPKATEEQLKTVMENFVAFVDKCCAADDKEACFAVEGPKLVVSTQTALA
Chain of Focal adhesion kinase 1 (Homo sapiens) (Q05397 whole entry, looked up): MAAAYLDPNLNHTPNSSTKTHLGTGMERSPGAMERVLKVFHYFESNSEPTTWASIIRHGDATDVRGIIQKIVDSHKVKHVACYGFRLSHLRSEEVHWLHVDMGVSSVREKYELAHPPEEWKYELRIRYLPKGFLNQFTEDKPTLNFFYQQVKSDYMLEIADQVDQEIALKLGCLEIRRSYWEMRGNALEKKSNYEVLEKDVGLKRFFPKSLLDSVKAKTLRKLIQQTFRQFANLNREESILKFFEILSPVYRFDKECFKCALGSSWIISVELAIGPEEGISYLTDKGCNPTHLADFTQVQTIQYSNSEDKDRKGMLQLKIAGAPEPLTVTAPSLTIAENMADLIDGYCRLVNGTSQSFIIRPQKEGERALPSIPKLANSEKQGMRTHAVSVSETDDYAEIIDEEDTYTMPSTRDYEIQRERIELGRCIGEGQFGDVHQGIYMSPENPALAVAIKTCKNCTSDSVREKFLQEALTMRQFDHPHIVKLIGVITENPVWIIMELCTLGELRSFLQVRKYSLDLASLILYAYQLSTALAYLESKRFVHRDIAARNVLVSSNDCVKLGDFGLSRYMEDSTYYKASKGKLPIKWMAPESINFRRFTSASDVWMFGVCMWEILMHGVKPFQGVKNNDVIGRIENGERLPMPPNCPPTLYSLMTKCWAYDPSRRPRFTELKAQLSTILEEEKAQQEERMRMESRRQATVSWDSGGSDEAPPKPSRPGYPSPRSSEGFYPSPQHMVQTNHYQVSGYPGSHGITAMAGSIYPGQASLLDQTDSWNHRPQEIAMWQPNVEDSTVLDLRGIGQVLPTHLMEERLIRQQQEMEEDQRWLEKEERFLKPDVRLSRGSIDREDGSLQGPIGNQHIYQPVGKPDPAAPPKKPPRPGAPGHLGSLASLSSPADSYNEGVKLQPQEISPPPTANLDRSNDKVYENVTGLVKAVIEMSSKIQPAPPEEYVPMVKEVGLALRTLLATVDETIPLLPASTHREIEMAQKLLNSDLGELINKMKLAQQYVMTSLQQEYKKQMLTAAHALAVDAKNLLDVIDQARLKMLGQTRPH

`COC(=O)C[C@H]1O[C@]2(C(=O)N(C)c3ccccc32)[C@@H](C)[C@@H]1[Si](C)(C)c1ccc(OC)cc1`: the composite z-score was 0.163 with Albumin (Bos taurus); 0.0185 in experiment [2]; -0.135 in experiment [3]; 0.158 in experiment [4]; 0.342 in experiment [5]; 0.494 in experiment [6]. In addition, the composite z-score in the experiment with Sam68 (KHDRBS1) came out at 0.567; in [7], 0.291; in experiment [8] it was 0.598; in experiment [9], 0.284; in [10], 0.824; in experiment [11] it was 0.0035. Moreover, the composite z-score in experiment [12] stood at 0.728; in experiment [13], 0.328; in experiment [14], 0.792; in the experiment with Lefty1, 1.33; in experiment [16], 0.332. In experiment [1], the composite Z-score was -0.211 (inactive). In addition, the z-score in [15] is 0.569; in experiment [17], -0.274 (inactive).

Regarding `CC/C=C/C(=O)N(C[C@@H]1CCCO1)[C@@H]1CC(C(=O)NCCO)=C[C@H](Oc2c(I)cc(CO)cc2OC)[C@H]1O`, the composite z-score with Albumin (Bos taurus) is 0.74; in [2], 0.0208; in [3] it was -0.103; in experiment [4] it was 0.721; in [5], 1.42; in experiment [6], 0.739. Further, the composite z-score with Sam68 (KHDRBS1) is 0.787; in [7], -0.355; in experiment [8], -0.629; in experiment [9] it was 0.224; in experiment [10], 0.164; in [11] it was 0.303. The composite z-score in [12] is 0.217; in experiment [13] it was -0.227; in experiment [14], -0.273; in the experiment on Lefty1, 0.0903; in experiment [16], 0.701. In addition, the composite Z-score in experiment [1] is 0.465 (inactive). The figures for the z-score in [15] and in [17] were 1.91 and -1.47 (inactive), respectively.

`O=C1C2C=CC(C(O)Cc3ccccc3)N(Nc3ccc([N+](=O)[O-])cc3)C2C(=O)N1c1ccccc1` (stereo not given): the composite z-score with Albumin (Bos taurus) came out at 0.944; in [2], 0.357; in [3], 0.401; in experiment [4], 0.759; in experiment [5], 1.02; in experiment [6] it was 0.517. Further, the composite z-score is 0.719 in the experiment with Sam68 (KHDRBS1); 0.709 in experiment [7]; 0.185 in [8]; 1.46 in [9]; 1.01 in experiment [10]; 0.331 in experiment [11]. The composite z-score in [12] is 0.405; in [13], 0.252; in experiment [14], -0.165; with Lefty1, -0.0551; in experiment [16] it was 0.245. Further, the composite Z-score in [1] is -0.205 (inactive). Besides, the z-score is -0.75 in experiment [15] and 1.36 (inactive) in [17].

As for `O=C(CS)NCCCCCNC(=O)[C@H]1C[C@H]2C(=O)N3CCC[C@H]3C(=O)N2[C@H]1c1ccc(O)cc1`, the composite z-score is -1.54 with Albumin (Bos taurus); -0.229 in [2]; -0.0304 in [3]; 0.729 in experiment [4]; 0.0961 in experiment [5]; 1.23 in experiment [6]. Besides, the composite z-score with Sam68 (KHDRBS1) is -0.305; in [7], 0.641; in experiment [8] it was -0.736; in [9] it was 0.215; in [10] it was -1.25; in [11], -0.384. In addition, the composite z-score was -0.743 in experiment [12]; 0.927 in [13]; 0.917 in experiment [14]; -0.0421 in the experiment with Lefty1; -1.68 in experiment [16]. In [1], the composite Z-score is -0.17 (inactive). Moreover, the z-score in [15] is 1.54; in experiment [17] it was -1.75 (inactive).

Take `C[C@H]1NC(=O)[C@@H](C)NC(=O)[C@@]23C(=O)N[C@@H](Cc4ccccc4)C2[C@H](C)[C@@]2(C)O[C@H]2C3/C=C/C/C=C\CNC1=O` (stereo not given in full): the composite z-score was -0.631 with Albumin (Bos taurus); -0.195 in experiment [2]; -0.126 in [3]; 0.502 in experiment [4]; -0.482 in [5]; -0.599 in [6]. The composite z-score in the experiment on Sam68 (KHDRBS1) was -0.344; in [7] it was 0.274; in experiment [8], -0.888; in [9] it was -0.759; in experiment [10], -1.84; in [11] it was -0.801. For the same compound, the composite z-score was -0.388 in experiment [12]; 0.117 in [13]; 0.0213 in [14]; -0.0767 in the experiment on Lefty1; 0.0969 in experiment [16]. Also, the composite Z-score in [1] is 0.0894 (inactive). Further, the z-score is 1.07 in [15] and -0.919 (inactive) in [17].
